From PubChem BioAssay (NCATS)
Where “and” joins values, the source holds several entries; their conditions need not be identical. Identical values can stand only once. Results filed as inconclusive are left out. Entries that show only a call come without a potency. Unmarked numbers belong to inactive results. Calls of active or inactive are those of the source. Unless noted, calls come from the whole dose curve; as a rule, active = well fitted curve in the direction sought with a large enough effect; inconclusive = small, poorly fitted or top-dose-only effect, or another doubt; inactive = no such curve, though single readings can be large; an effect the other way counts as inactive or inconclusive.

Columns and labels:
[1] = Primary qHTS for inhibitors of La Crosse Virus (LACV) - induced cell death in SH-SY5Y cells (AID 1508616); note: potency is the fitted concentration of half-maximal effect
Outline: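 Readout was luminescence from ATPLite 1step added after a 6-day LACV infection (0.01 MOI) of SH-SY5Y cells that had received pin-transferred compound 24 hr after seeding.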

[2] = target: Calcium and integrin-binding protein 1 (Homo sapiens) (UniProt Q99828); assay: Validation qHTS for Identification of Calcium Integrin Binding protein 1 (CIB1) Competitor (AID 1508618)
Outline: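 CIB1-GST (1 uM final) in 5 mM HEPES pH 7.4, 125 mM NaCl, 5 mM CaCl2, 0.01% Tween20 was preincubated 15 min at room temperature with compound (up to 114 uM), then FITC-alphaIIb peptide (100 nM) added for 15 min; fluorescence polarization read.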

[3] = Primary qHTS for small molecule stabilizers of the endoplasmic reticulum resident proteome: Secreted ER Calcium Modulated Protein (SERCaMP) assay (AID 1508630)
Outline: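 GLuc-SERCaMP-expressing SH-SY5Y cells, pretreated 16 h with compound, are challenged with thapsigargin to empty ER calcium stores; after 4 h, coelenterazine is added directly to the medium and luminescence is imaged.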

[4] = Counterscreen qHTS for small molecule stabilizers of the endoplasmic reticulum resident proteome: GLuc-NoTag assay (AID 1508627);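 note: SH-SY5Y cells given compound then 100 nM thapsigargin to empty ER calcium; series mostly up to about 76 µM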
Outline: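 SH-SY5Y cells stably expressing constitutively secreted GLuc without SERCaMP tag, exposed to compound for 19 hr, then to 100 nM thapsigargin for 4 hr at 37C. Medium luciferase was read by coelenterazine luminescence without lysis.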

[5] = Confirmatory qHTS for small molecule stabilizers of the endoplasmic reticulum resident proteome: Secreted ER Calcium Modulated Protein (SERCaMP) assay (AID 1508628); note: nearly all actives have a fitted effect of over 40% in size; note: potency is the fitted concentration of half-maximal effect
Outline: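 We seeded SH-SY5Y-GLuc-SERCaMP cells, added compounds (three concentrations in the primary run, eleven up to 76.6 uM in confirmation), incubated 16 h, depleted ER calcium with thapsigargin, and read luciferase 4 h later.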

[6] = target: Cytochrome P450 2D6 (Homo sapiens) (UniProt P10635); assay: Cytochrome P450 family 2 subfamily D member 6 (CYP2D6) small molecule antagonists: luciferase biochemical (cell-free) qHTS assay (AID 1645840; active = well fitted curve in the direction sought with a large enough effect in the repeat runs; an effect the other way counts as inactive or inconclusive; note: potency is the fitted concentration of half-maximal effect; nearly all actives have a fitted effect of over 55% in size)
Outline: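 P450-Glo luminescent screen: recombinant CYP2D6 enzyme–proluciferin substrate mix preincubated with compound 10 min at room temperature, then NADPH regeneration added for 1 h at room temperature. Detection reagent added for 20 min; luciferin light read as relative luminescence units.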

[7] = A High-Content qHTS Against Drug Library for the Identification of Small Molecules that Inhibit DYT1 Early Onset Primary Dystonia-Associated Cell Pathology (AID 1645839; calls by dose curve; note: potency is the fitted concentration of half-maximal effect)
Outline: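 Flp-In T-REx 293 cells with tetracycline-inducible EGFP-delE hTOR1A (WT EGFP-hTOR1A as reference), 800 cells/well; compound added with tetracycline, 48 h at 37 C. Fixed, permeabilized cells imaged; %pathology (punctate TorsinA) primary, cell count counterscreen.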

[8] = Cell Viability qHTS for small molecule stabilizers of the endoplasmic reticulum resident proteome (AID 1508629); conditions: cell viability counter-screen, 100 nM thapsigargin for final 4 h;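 note: human SH-SY5Y neuroblastoma cells carrying the GLuc-SERCaMP reporter; compound exposure about 46 h in total before the viability read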

Sequence of Cytochrome P450 2D6 (Homo sapiens) (P10635 whole entry, looked up): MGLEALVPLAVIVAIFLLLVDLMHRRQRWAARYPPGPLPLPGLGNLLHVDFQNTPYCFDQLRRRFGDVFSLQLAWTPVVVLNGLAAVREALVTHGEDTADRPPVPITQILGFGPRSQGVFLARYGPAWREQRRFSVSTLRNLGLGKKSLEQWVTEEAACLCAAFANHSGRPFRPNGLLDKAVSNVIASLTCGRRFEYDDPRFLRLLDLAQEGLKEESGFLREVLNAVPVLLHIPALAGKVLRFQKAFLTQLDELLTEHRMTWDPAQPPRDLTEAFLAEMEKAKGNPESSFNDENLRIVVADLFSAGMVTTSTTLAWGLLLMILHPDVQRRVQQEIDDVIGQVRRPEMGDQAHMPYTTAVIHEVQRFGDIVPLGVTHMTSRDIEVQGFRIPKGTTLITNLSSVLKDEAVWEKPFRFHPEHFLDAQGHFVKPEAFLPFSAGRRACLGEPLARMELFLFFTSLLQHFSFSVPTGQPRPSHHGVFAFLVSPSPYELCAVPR
Sequence of Calcium and integrin-binding protein 1 (Homo sapiens) (Q99828 whole entry, looked up): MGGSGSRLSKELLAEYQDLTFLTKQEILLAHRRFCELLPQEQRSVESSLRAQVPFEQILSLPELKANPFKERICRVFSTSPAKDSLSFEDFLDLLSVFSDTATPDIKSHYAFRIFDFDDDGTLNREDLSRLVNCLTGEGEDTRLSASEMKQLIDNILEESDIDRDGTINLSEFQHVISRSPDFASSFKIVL

Cc1cc([C@@H]2CCCN2C)on1
Potency [1]: inactive | Potency [2]: inactive | outcome [3]: inactive

C[N+]1(C)CCOC(O)(c2ccc(-c3ccc(C4(O)C[N+](C)(C)CCO4)cc3)cc2)C1 (stereo unspecified)
Potency [1]: inactive | outcome [3]: inactive

CC12NC(Cc3ccccc31)c1ccccc12 (stereo unspecified)
Potency [1]: inactive | outcome [3]: inactive

C[C@@H]1O[C@H](C[N+](C)(C)C)CS1
Potency [1]: inactive | outcome [3]: inactive

C[C@H](N)Cc1cccc(C(F)(F)F)c1
Potency [1]: inactive | outcome [3]: inactive

NC(Cc1ccc(N(CCCl)CCCl)cc1)C(=O)O (stereo unspecified)
Potency [1]: 0.794 µM (active) | outcome [3]: inactive

CP(=O)(O)C1=CCNCC1
Potency [1]: inactive | outcome [3]: inactive

COc1ccc2c(c1O)-c1cccc3c1[C@@H](C2)N(C)CC3
Potency [1]: inactive | outcome [3]: inactive

C[Se]C[C@H](N)C(=O)O
Potency [1]: inactive | outcome [3]: inactive

CC(N)[C@H](O)c1ccc(O)c(O)c1 (stereo partly specified)
Potency [1]: inactive | outcome [3]: inactive

C=CCN(C1=NCCN1)c1c(Cl)cccc1Cl
Potency [1]: inactive | outcome [3]: inactive

COc1ccc2[nH]c3c(c2c1)CCNC3
Potency [1]: inactive | outcome [3]: inactive

O=[N+]([O-])c1cc(O)c(O)c([N+](=O)[O-])c1
Potency [1]: inactive | outcome [3]: inactive

COc1cc(CC(C)N)c(OC)cc1I (stereo unspecified)
Potency [1]: inactive | outcome [3]: inactive

C=CCN1CC[C@]23c4c5ccc(O)c4O[C@H]2/C(=N/NC(=O)c2ccccc2)CC[C@@]3(O)[C@H]1C5
Potency [1]: inactive | outcome [3]: inactive

Oc1ccc2c3c1O[C@H]1c4oc5ccccc5c4C[C@@]4(O)C(C2)N(CC2CC2)CCC314 (stereo partly specified)
Potency [1]: inactive | outcome [3]: inactive

O=C(O)c1cc[c]([Hg][Cl])cc1
Potency [1]: inactive | outcome [4]: inactive | outcome [3]: inactive

CCOC(=O)c1ncn2c1[C@@H]1CCCN1C(=O)c1cc(OC)ccc1-2
Potency [1]: inactive | outcome [3]: inactive

O=c1c2ccccc2[se]n1-c1ccccc1
Potency [1]: inactive | outcome [3]: inactive

COc1ccc2c(c1)c(CCN1CCOCC1)c(C)n2C(=O)c1cccc(Cl)c1Cl
Potency [1]: inactive | outcome [3]: inactive

COC(=O)N1CCN(C(=O)Cc2ccc(Cl)c(Cl)c2)C(CN2CCCC2)C1 (stereo unspecified)
Potency [1]: inactive | outcome [3]: inactive

N[C@@H](CCl)C(=O)O
Potency [1]: inactive | outcome [3]: inactive

NC(CCCCCP(=O)(O)O)C(=O)O (stereo unspecified)
Potency [1]: inactive | outcome [3]: inactive

NCC(O)c1cc(O)c(O)cc1F (stereo unspecified)
Potency [1]: inactive | Potency [5]: inactive

N[C@@H](Cn1oc(=O)[nH]c1=O)C(=O)O
Potency [1]: inactive | outcome [3]: inactive

C[N+](C)(C)CC#CCN1CCCC1=O
Potency [1]: inactive | outcome [3]: inactive

CCN(CCCl)Cc1ccccc1Br
Potency [1]: 2.82 µM (active) | outcome [3]: inactive

Cc1[nH]c2ccc(O)cc2c1CCN
Potency [1]: inactive | outcome [3]: inactive

C[N+](C)(C)CCOC(=O)CBr
Potency [1]: inactive | outcome [3]: inactive

Cc1sc2ccccc2c1CC1=NCCN1
Potency [1]: inactive | outcome [3]: inactive

NC(N)=Nc1ccc2[nH]c3c(c2c1)C[C@@]1(O)[C@H]2Cc4ccc(O)c5c4[C@@]1(CCN2CC1CC1)[C@H]3O5
Potency [1]: inactive | outcome [3]: inactive

O=C1CC[C@@]2(O)C3Cc4ccc(O)c5c4C2(CCN3CC2CC2)[C@H]1O5 (stereo partly specified)
Potency [1]: inactive | outcome [3]: inactive

CCCn1c(C)c(C(=O)c2ccc3ccccc3c2)c2ccccc21
Potency [1]: inactive | outcome [3]: inactive

C[C@@H]1[C@@H]2Cc3ccc(O)cc3[C@@]1(C)CCN2CC1CC1
Potency [1]: inactive | outcome [3]: inactive

NNC(=O)c1ccc(O)cc1
Potency [1]: inactive | outcome [3]: inactive

Clc1cc(I)cc(Cl)c1NC1=NCCN1
Potency [1]: inactive | outcome [3]: inactive

NC(=O)c1ccc(OCC(O)CN2CC=C(c3ccc(F)cc3)CC2)cc1 (stereo unspecified)
Potency [1]: inactive | outcome [3]: inactive

O=[N+]([O-])c1ccc2nc(N3CCNCC3)ccc2c1
outcome [4]: inactive

Oc1ccc2c3c1O[C@H]1c4[nH]c5ccccc5c4C[C@@]4(O)C(C2)N(CC2CC2)CCC314 (stereo partly specified)
Potency [5]: 12.6 µM (active)

CN1CCC[C@@H]1Cc1c[nH]c2ccc(Nc3ncccc3[N+](=O)[O-])cc12
Potency [6]: 3.01 µM (active)

C[CH2][Hg][S]c1ccccc1C(=O)O
outcome [3]: inactive | Potency [7]: 5.01 µM (active)

CCCSP(=O)(OCC)SCCC
Potency [7]: inactive

Cc1cc(C)cc(C(=O)OC2C[C@H]3CC[C@@H](C2)N3C)c1 (stereo partly specified)
outcome [4]: inactive

O[C@H]1[C@H]2[C@H](O)CCCN2C[C@H]1O
outcome [4]: inactive | max response [8]: 13.7% and 34.4%

COc1ccc2c(c1)[C@@]13CCCC[C@H]1[C@@H](C2)NCC3
Potency [5]: inactive
